Measured values taken from PubChem BioAssay (NCATS).
Records with an inconclusive call do not appear. Active and inactive are the calls of the source. Unless noted, the call rests on the fitted dose curve; in most records, active means well fitted curve in the direction sought with a large enough effect; inconclusive means small, poorly fitted or top-dose-only effect, or another doubt; inactive means no such curve, though single readings can be large; an effect the other way counts as inactive or inconclusive.

What was measured:
[1] = target: Lysosomal acid glucosylceramidase (Homo sapiens) (UniProt P04062); assay: Glucocerebrosidase-p2 (AID 348; in the data active means potency below about 10 µM; further: potency means the concentration at half of the fitted maximal effect); conditions: purified GBA, blue fluorogenic substrate, 40 min
Lysosomal acid glucosylceramidase (Homo sapiens), sequence (P04062 whole entry, looked up): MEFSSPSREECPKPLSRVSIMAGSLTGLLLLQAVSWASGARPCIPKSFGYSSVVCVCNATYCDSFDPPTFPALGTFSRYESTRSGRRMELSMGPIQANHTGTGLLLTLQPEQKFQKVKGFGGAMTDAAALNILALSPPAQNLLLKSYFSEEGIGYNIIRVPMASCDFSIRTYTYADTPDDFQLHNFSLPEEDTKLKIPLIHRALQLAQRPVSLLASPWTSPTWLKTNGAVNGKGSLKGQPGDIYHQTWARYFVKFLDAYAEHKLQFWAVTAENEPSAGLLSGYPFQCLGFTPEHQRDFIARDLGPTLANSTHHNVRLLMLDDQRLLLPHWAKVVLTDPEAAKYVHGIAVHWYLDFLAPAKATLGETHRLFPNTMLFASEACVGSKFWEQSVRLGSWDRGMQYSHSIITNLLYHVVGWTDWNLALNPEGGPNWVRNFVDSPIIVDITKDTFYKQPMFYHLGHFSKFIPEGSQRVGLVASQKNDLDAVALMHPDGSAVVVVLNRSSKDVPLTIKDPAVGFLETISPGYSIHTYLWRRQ
In short: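 Normal human glucocerebrosidase (0.2 nM) with blue fluorogenic substrate (80 uM final) in citrate/phosphate pH 5.9 with 10mM sodium taurocholate, 0.01% tween-20; 40 min RT, NaOH/glycine stop; fluorescence Ex 365/Em 440; AC50 from a titration from 0.6 nM upwards.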

[2] = AP1 Signaling Pathway (AID 357; active means well fitted curve in either direction with a large enough effect, not every such curve was filed as active;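 further: ME-180 reporter cells stimulated with EGF at its EC50 level; on the % scale 0 is the no-effect control and ±100 the full control effect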); conditions: ME-180 AP-1-bla reporter, EGF-induced, beta-lactamase ratio, 5 h; at 7.69 µM (top of the series) unless noted
In short: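 Read-out was the 460nm/530nm emission ratio (excitation 405nm) after CCF4 loading for 2.5 hours at room temperature. Cells carried an AP-1-driven beta-lactamase reporter, were stimulated with EC50 EGF plus compound for 5 hours, and AC50 values came from titrations.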

[3] = target: Cytochrome P450 1A2 (Homo sapiens) (UniProt P05177); assay: p450-cyp1a2 (AID 410; calls by dose curve; further: potency means the concentration at half of the fitted maximal effect); conditions: recombinant CYP1A2, luciferin-ME demethylation, luminescence; series mostly up to 57 µM
Cytochrome P450 1A2 (Homo sapiens), sequence (P05177 whole entry, looked up): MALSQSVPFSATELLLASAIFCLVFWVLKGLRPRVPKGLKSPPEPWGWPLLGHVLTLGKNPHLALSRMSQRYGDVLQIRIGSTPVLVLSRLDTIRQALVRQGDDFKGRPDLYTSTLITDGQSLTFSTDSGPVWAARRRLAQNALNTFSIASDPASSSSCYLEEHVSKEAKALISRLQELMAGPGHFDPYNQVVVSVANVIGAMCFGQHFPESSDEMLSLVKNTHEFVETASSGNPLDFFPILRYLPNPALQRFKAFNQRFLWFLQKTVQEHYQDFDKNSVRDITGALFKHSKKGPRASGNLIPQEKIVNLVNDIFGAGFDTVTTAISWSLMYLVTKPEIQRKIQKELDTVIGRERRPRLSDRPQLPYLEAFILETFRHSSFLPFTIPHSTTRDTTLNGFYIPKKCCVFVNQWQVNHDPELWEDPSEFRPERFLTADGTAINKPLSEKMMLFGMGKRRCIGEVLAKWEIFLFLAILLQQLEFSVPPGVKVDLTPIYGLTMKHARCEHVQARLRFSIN
In short: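 Luminescent demethylation readout: Luciferin-ME (100uM, equal to Km) turned over by 20nM CYP1A2 for 60 min at room temperature after NADPH regeneration addition, following 10 min compound preincubation. Normalization used 57 uM furafylline as full inhibition.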

[4] = NFAT Signaling Pathway (AID 444; active means well fitted curve in either direction with a large enough effect, not every such curve was filed as active;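 further: carbachol stimulus at about its EC50 of 1 µM final; on the % scale 0 is the no-effect control and ±100 the full control effect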); conditions: Jurkat NFAT-bla M1, carbachol, beta-lactamase ratio, 5 h; at 7.69 µM (top of the series) unless noted
In short: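 Jurkat cells with NFAT-driven β-lactamase reporter and co-expressed M1 receptor, stimulated with carbachol (final 1 uM, ~EC50), compound titration, 5 h at 37 °C. CCF4 loaded 1 h at RT; 460/530 nm ratio gave %activity and AC50.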

[5] = Stat Signaling Pathway (AID 446; active means well fitted curve in either direction with a large enough effect, not every such curve was filed as active;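 further: ME-180 cervical cancer cells given 40 pM IL-6 alongside compound; SIE-controlled beta-lactamase reporter measured as 460/530 nm FRET emission ratio; on the % scale 0 is the no-effect control and ±100 the full control effect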); conditions: ME-180 SIE beta-lactamase reporter, IL-6 stimulated, 5 h; at 7.69 µM (top of the series) unless noted
In short: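 Compound effects on IL-6-induced STAT reporter activity were measured in ME-180 cells. After overnight culture, cells were co-treated with 40 pM IL-6 for 5 hrs before beta-lactamase substrate loading at room temperature.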

[6] = target: Glucocorticoid receptor (Homo sapiens) (UniProt P04150); assay: GR-GFP Redistribution (AID 450;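 active means compounds whose dose series gives a full or clear partial fitted curve of increased nuclear translocation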; further: potency means the concentration at half of the fitted maximal effect); conditions: U2OS GR-GFP nuclear translocation, laser cytometry, 2 h
Glucocorticoid receptor (Homo sapiens), sequence (P04150 whole entry, looked up, the tested form may be a part): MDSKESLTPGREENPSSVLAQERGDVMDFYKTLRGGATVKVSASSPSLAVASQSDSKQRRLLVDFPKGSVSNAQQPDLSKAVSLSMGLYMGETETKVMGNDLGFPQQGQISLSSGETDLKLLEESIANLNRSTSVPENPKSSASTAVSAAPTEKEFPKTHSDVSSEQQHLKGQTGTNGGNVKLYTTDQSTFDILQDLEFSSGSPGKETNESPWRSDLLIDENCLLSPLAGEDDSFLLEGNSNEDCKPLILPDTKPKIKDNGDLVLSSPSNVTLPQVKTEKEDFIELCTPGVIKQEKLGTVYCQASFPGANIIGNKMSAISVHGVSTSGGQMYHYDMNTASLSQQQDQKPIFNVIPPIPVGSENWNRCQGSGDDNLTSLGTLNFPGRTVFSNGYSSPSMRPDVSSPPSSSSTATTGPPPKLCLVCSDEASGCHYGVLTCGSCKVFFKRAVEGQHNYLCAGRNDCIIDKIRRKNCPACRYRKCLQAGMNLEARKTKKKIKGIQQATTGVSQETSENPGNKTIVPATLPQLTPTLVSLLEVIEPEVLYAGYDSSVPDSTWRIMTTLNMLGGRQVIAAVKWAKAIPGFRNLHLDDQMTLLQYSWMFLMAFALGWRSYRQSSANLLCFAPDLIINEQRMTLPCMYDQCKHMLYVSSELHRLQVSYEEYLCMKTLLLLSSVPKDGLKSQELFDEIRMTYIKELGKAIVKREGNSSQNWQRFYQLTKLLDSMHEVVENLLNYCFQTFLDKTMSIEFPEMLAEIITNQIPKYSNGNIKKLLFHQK

[7] = target: Glucocorticoid receptor (Homo sapiens) (UniProt P04150); assay: GR-EFC Redistribution (AID 451; calls by dose curve; further: potency means the concentration at half of the fitted maximal effect); conditions: CHO-K1 GR-EFC translocation, beta-gal luminescence, 2 h
In short: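 CHO-K1 cells expressing nuclear EA and GR-ED fragments of b-gal; compounds titrated up to 46 uM final, 2 h at 37 C. GR nuclear translocation read as complemented b-gal luminescence after 1 h RT detection.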

[8] = target: Mitogen-activated protein kinase 10 (Mus musculus) (UniProt Q61831); assay: JNK3 AlphaScreen Assay (AID 530; active means well fitted curve in either direction with a large enough effect, not every such curve was filed as active;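 further: kinase came from lysate of stimulated human HepG2 cells; signal reports phosphorylation of biotinylated GST-cJun 1-79 at Ser73 with 10 µM ATP; on the % scale 0 is the no-effect control and ±100 the full control effect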); conditions: JNK3 lysate, c-Jun phosphorylation; series mostly up to 57.1 µM
In short: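 Activity was read by AlphaScreen after JNK3-containing HepG2 lysate (cytokine pre-activated) phosphorylated biotinylated GST-cJun with 10 uM ATP at room temperature. Phospho-Ser73 cJun antibody with Protein-A acceptor beads provided detection.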

[9] = target: 3',5'-cyclic-AMP phosphodiesterase 4B (Homo sapiens) (UniProt Q07343); assay: qHTS Assay for Inhibitors of PDE-IV (AID 607; active means well fitted activation curve with a large enough effect in the main read-out, with a control signal flat, not every such curve was filed as active; further: % of control where 0% means no effect); conditions: HEK293 ACTOne CNG channel cells, membrane potential fluorescence; series mostly up to 22.9 µM
3',5'-cyclic-AMP phosphodiesterase 4B (Homo sapiens), sequence (Q07343 whole entry, looked up): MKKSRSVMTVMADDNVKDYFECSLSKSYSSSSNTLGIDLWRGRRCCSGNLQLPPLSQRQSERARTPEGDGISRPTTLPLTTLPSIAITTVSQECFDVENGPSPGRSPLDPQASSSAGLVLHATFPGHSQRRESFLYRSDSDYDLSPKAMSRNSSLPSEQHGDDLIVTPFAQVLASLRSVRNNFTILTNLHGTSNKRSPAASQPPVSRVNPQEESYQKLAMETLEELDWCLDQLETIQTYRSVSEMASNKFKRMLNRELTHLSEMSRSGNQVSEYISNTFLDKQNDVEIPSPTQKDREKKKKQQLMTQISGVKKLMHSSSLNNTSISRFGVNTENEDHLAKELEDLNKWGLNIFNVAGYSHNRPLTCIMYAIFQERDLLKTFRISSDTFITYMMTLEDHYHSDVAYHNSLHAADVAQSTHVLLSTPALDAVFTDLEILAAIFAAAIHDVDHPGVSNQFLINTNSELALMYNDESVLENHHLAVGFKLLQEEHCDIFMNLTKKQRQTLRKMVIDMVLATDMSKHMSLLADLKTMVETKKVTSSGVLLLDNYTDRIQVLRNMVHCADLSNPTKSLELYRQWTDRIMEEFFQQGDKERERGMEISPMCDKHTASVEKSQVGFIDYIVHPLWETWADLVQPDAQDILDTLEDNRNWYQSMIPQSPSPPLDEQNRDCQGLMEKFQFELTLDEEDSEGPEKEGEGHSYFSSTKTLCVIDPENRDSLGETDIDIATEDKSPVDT
In short: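 ACTOne HEK293 cells carry a modified cAMP-gated CNG channel and express endogenous PDE4; plated 1000 cells/well, compounds up to 22.9 uM final. Membrane-potential dye fluorescence (ex 535/em 590) was read; parental cells received 10 uM forskolin + 100 uM RO 20-1724.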

[10] = target: Cytochrome P450 3A4 (Homo sapiens) (UniProt P08684); assay: qHTS Assay for Inhibitors and Substrates of Cytochrome P450 3A4 (AID 884); conditions: recombinant CYP3A4, Luciferin-PPXE luminescence; series mostly up to 57.1 µM; further: potency means the concentration at half of the fitted maximal effect; nearly all actives have a fitted effect of over 50% in size
Cytochrome P450 3A4 (Homo sapiens), sequence (P08684 whole entry, looked up): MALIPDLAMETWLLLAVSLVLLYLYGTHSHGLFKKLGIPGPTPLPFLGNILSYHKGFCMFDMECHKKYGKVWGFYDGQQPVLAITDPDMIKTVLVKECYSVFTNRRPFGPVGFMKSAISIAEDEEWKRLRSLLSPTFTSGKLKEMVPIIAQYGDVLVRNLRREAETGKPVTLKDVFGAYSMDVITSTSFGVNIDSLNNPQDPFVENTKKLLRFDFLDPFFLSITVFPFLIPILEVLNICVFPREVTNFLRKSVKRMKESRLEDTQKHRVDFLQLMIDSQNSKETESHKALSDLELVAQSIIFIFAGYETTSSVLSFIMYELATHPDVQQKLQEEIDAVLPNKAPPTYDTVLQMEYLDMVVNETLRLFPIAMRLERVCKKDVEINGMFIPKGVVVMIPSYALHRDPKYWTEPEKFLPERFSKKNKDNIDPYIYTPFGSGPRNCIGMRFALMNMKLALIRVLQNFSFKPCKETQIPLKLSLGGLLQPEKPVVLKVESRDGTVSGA
In short: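 Luminescent readout of luciferin produced by CYP3A4 (20 nM) dealkylation of Luciferin-PPXE, 25 uM (its KM). NADPH-driven reaction ran 60 min at RT after 10 min compound preincubation; data scaled to 57 uM ketoconazole as 100% inhibition.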

[11] = target: Cytochrome P450 3A4 (Homo sapiens) (UniProt P08684); assay: qHTS Assay for Activators of Cytochrome P450 3A4 (AID 885); conditions: recombinant CYP3A4, Luciferin-PPXE luminescence, 60 min; series mostly up to 57.1 µM; further: nearly all actives have a fitted effect of over 65% in size
In short: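 CYP3A4 activity: Luciferin-PPXE O-dealkylation, 25uM substrate, 200mM KPO4, RT throughout. Read-out is luciferase luminescence; higher values reflect activation.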

[12] = qHTS Assay for Lipid Storage Modulators (AID 1519; calls by dose curve); conditions: Drosophila S3 cells, BODIPY lipid droplet/cell ratio, laser cytometry, cells loaded with oleic acid; for activity change, negative = inhibition: at 57.5 µM (top of the series)
In short: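 Cells seeded at 5,000 per well were treated with compounds over a concentration series and loaded with oleic acid (400 uM, as added). Lipid droplet fluorescence (488 nm excitation, 500-530 nm channel) was read by laser-scanning cytometry and normalized to 20 uM Triacsin C.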

[13] = target: Dual specificity protein kinase CLK4 (Homo sapiens) (UniProt Q9HAZ1); assay: qHTS Assay for Inhibitors of CDC-like Kinase 4 (Kinase-Glo Assay) (AID 1770); conditions: recombinant Clk4, Kinase-Glo ATP depletion luminescence; series mostly up to 66.7 µM; further: nearly all actives have a fitted effect of over 65% in size; further: potency means the concentration at half of the fitted maximal effect
Dual specificity protein kinase CLK4 (Homo sapiens), sequence (Q9HAZ1 whole entry, looked up): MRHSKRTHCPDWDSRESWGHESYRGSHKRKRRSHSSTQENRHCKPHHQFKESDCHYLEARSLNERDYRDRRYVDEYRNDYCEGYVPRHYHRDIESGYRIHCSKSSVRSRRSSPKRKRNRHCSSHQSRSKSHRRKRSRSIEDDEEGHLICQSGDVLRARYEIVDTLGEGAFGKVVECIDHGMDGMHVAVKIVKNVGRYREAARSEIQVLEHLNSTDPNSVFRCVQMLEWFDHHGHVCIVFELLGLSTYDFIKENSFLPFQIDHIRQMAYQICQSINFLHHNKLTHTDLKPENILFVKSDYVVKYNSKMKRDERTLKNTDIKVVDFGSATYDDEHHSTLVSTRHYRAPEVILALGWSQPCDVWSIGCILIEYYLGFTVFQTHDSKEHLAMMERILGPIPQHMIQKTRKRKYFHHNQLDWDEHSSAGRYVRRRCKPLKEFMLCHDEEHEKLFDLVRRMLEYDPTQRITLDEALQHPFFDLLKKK
In short: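 25 nM Clk4 with 100 uM RS repeat peptide and 1 uM ATP (final) in Tris pH7.5, 10 mM MgCl2, 4.5 h at room temperature. Remaining ATP measured by Kinase-Glo luciferase luminescence.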

[14] = target: Ubiquitin carboxyl-terminal hydrolase 1 (Homo sapiens) (UniProt O94782); assay: Inhibitors of USP1/UAF1: Pilot qHTS (AID 504865); conditions: purified USP1/UAF1, Ub-rhodamine cleavage fluorescence; series mostly up to 54.9 µM;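 further: rhodamine fluorescence freed from ubiquitin-rhodamine substrate followed over time; top concentration of the series differs between compounds; on the % scale 0 is the no-effect control and ±100 the full control effect; nearly all actives have a fitted effect of over 35% in size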
Ubiquitin carboxyl-terminal hydrolase 1 (Homo sapiens), sequence (O94782 whole entry, looked up): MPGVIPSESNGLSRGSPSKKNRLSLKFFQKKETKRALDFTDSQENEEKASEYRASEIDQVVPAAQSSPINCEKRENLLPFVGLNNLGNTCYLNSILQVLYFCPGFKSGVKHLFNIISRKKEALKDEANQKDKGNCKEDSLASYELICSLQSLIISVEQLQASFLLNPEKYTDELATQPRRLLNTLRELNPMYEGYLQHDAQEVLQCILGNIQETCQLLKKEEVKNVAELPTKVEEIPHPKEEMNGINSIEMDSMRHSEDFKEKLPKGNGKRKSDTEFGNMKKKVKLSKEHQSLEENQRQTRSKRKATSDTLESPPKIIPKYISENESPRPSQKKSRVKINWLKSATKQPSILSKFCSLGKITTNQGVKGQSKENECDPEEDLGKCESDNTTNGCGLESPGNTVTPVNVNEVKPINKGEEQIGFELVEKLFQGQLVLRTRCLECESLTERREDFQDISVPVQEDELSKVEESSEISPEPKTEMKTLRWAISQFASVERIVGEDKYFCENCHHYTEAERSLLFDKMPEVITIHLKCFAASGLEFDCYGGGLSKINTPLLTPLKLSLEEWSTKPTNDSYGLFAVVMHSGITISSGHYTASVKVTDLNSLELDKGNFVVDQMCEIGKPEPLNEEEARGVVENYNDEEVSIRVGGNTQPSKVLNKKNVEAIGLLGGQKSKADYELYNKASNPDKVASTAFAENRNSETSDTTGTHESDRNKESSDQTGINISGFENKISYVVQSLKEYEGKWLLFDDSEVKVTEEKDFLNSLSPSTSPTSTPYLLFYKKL
In short: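 USP1/UAF1 complex at 1 nM preincubated 15 min at room temperature with compound, then Ub-Rho substrate added at 150 nM final. Fluorescence (480/540 nm) read kinetically in 50 mM HEPES pH 7.8, 0.5 mM EDTA, 1 mM TCEP, 0.1 mg/ml BSA, 0.01% Tween-20.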

[15] = Primary qHTS for small molecule stabilizers of the endoplasmic reticulum resident proteome: Secreted ER Calcium Modulated Protein (SERCaMP) assay (AID 1508630); conditions: SH-SY5Y GLuc-SERCaMP (Gaussia luciferase released on ER calcium loss) secretion, thapsigargin, luminescence; series mostly up to 38.4 µM; further: on the % scale 0 is the no-effect control and ±100 the full control effect
In short: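 The SH-SY5Y reporter protocol was run at 3 concentrations up to 38.3 uM (primary) or 11 concentrations (follow-up): 16 h compound, 100 nM thapsigargin for 4 h, then extracellular luciferase luminescence.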

[16] = target: Dual specificity protein kinase CLK4 (Homo sapiens) (UniProt Q9HAZ1); assay: qHTS Assay for Inhibitors of CDC-like Kinase 4 (ADP-Glo Assay) (AID 1771); conditions: recombinant CLK4, ADP-Glo luminescence; series mostly up to 80 µM; further: potency means the concentration at half of the fitted maximal effect; nearly all actives have a fitted effect of over 70% in size
In short: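 ADP production was read by ADP-Glo luminescence after residual ATP depletion, following 1 h room-temperature reaction of 25 nM Clk4, 1 uM ATP and 100 uM RS peptide with MgCl2, EGTA, DTT and Triton X-100.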

[17] = target: Dual specificity protein kinase CLK4 (Homo sapiens) (UniProt Q9HAZ1); assay: qHTS Assay for Inhibitors of CDC-like Kinase 4 (ADP-FP Assay) (AID 1795); conditions: Transcreener ADP fluorescence polarization; series mostly up to 50 µM; further: nearly all actives have a fitted effect of over 60% in size; further: potency means the concentration at half of the fitted maximal effect
In short: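 Recombinant Clk4 (6.25 nM) phosphorylated 100 uM RS repeat peptide with 1 uM ATP in 25 mM Tris pH 7.5, 10 mM MgCl2, 0.5 mM EGTA, 2.5 mM DTT, 0.01% Triton X-100 for 1 h. ADP was detected by Transcreener ADP2 competitive fluorescence polarization after 30 min at room temperature.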

[18] = target: Cytochrome P450 2C9 (Homo sapiens) (UniProt P11712); assay: qHTS Assay for Inhibitors and Substrates of Cytochrome P450 2C9 (AID 883); conditions: recombinant CYP2C9, luciferin-H luminescence, 60 min; series mostly up to 57.1 µM; further: on the % scale 0 is the no-effect control and ±100 the full control effect; nearly all actives have a fitted effect of over 60% in size
Cytochrome P450 2C9 (Homo sapiens), sequence (P11712 whole entry, looked up): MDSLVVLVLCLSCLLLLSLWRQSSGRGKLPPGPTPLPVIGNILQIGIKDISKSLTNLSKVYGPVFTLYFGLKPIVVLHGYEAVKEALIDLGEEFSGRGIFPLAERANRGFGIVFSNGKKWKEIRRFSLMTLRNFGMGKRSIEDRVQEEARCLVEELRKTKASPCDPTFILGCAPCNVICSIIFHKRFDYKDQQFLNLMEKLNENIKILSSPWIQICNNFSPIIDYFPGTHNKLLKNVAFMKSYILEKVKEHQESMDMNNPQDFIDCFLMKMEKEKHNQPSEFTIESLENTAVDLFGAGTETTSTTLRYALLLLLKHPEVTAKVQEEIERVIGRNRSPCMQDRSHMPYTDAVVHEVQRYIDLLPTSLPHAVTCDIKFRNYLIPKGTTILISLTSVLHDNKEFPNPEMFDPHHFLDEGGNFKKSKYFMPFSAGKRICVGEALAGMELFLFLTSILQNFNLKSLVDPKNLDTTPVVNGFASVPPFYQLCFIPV
In short: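 Human CYP2C9 (10nM) with Luciferin-H at 100uM (its KM) in 25mM KPO4; compound preincubated 10 min at 37C, then NADPH regeneration for 60 min at 37C. Luciferin read by luminescence after detection reagent; normalized to 57uM sulphaphenazole as full inhibition.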

[19] = qHTS Assay for Identification of Small Molecule Agonists for Hypoxia Response Element Signaling Pathway (AID 914; active means well fitted activation curve with a large enough effect in the signal ratio, with a control signal flat, not every such curve was filed as active; the % refers to the signal ratio; further: potency means the concentration at half of the fitted maximal effect); conditions: ME-180 (cervical carcinoma) HRE-bla reporter, beta-lactamase ratio, CoCl2, 17 h; activation: stronger effect = higher value
In short: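 HRE-bla ME-180 assay for agonist-like enhancement of an EC50 CoCl2 stimulus: 17 h at 37 degrees Celsius, CCF4 for 2.5 h, ratiometric 460/530 nm signal converted to %Activity and fitted to AC50.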

[20] = measured here: cell count channel max response
[21] = measured here: lipid channel max response

Structure (SMILES): Cc1cccc(CNc2cc(-c3c(C)noc3C)ncn2)c1
- Potency [1]: > 11.4 µM (inactive)
- activity change, negative = inhibition [2]: -5.03% (inactive)
- Potency [3]: 1 µM (active)
- activity change, negative = inhibition [4]: -10.8% (inactive)
- activity, negative = inhibition [5]: -4.88% (inactive)
- Potency [6]: > 46 µM (inactive)
- Potency [7]: > 46 µM (inactive)
- outcome [8]: inactive
- Potency [9]: inactive
- Potency [10]: 5.01 µM (active)
- Potency [11]: inactive
- activity change, negative = inhibition [12]: 8.24% (inactive)
- max response [12, 20]: 14.9%
- max response [12, 21]: 22%
- Potency [13]: 15.8 µM (active)
- Potency [14]: inactive
- Potency [15]: inactive

Structure (SMILES): Fc1ccc(Nc2ncncc2-c2ccoc2)cc1
- Potency [1]: > 11.4 µM (inactive)
- activity change, negative = inhibition [2]: -7.98% (inactive)
- Potency [3]: 0.316 µM (active)
- activity change, negative = inhibition [4]: 2.9% (inactive)
- Potency [6]: > 46 µM (inactive)
- Potency [7]: > 46 µM (inactive)
- outcome [8]: inactive
- Potency [10]: 0.501 µM (active)
- Potency [11]: inactive
- activity change, negative = inhibition [12]: 4.26% (inactive)
- max response [12, 20]: 9.18%
- max response [12, 21]: 12.6%
- Potency [16]: 10 µM (active)
- Potency [17]: 5.01 µM (active)
- Potency [14]: inactive
- Potency [15]: inactive

Structure (SMILES): Cn1c(=O)c(-c2ccc(Cl)cc2)nc2cnc(N3CCOCC3)nc21
- Potency [1]: > 11.4 µM (inactive)
- Potency [3]: 2.51 µM (active)
- activity change, negative = inhibition [4]: 26.9% (inactive)
- Potency [6]: > 9.22 µM (inactive)
- Potency [7]: > 46 µM (inactive)
- outcome [8]: inactive
- Potency [9]: inactive
- Potency [18]: inactive
- Potency [19]: 2.51 µM (active)
- activity change, negative = inhibition [12]: 6.96% (inactive)
- max response [12, 20]: 10.9%
- max response [12, 21]: 17.6%
- Potency [13]: inactive
- Potency [17]: inactive
- Potency [14]: inactive
- Potency [15]: inactive

Structure (SMILES): c1csc(CNc2cc(-c3ccoc3)ncn2)c1
- Potency [1]: > 11.4 µM (inactive)
- activity change, negative = inhibition [2]: -0.901% (inactive)
- Potency [3]: 2 µM (active)
- activity change, negative = inhibition [4]: -2.52% (inactive)
- activity, negative = inhibition [5]: 3.9% (inactive)
- Potency [6]: > 46 µM (inactive)
- Potency [7]: > 46 µM (inactive)
- outcome [8]: inactive
- Potency [9]: inactive
- Potency [11]: inactive
- activity change, negative = inhibition [12]: 5.83% (inactive)
- max response [12, 20]: 26.5%
- max response [12, 21]: 29.6%
- Potency [16]: 35.5 µM (active)
- Potency [17]: inactive
- Potency [14]: inactive
- Potency [15]: inactive

Structure (SMILES): Cn1c(=O)c(-c2cccs2)nc2cnc(N3CCNCC3)nc21
- Potency [1]: > 11.4 µM (inactive)
- Potency [3]: 10 µM (active)
- Potency [6]: > 9.22 µM (inactive)
- Potency [7]: > 46 µM (inactive)
- outcome [8]: inactive
- Potency [9]: inactive
- Potency [11]: inactive
- Potency [19]: 3.16 µM (active)
- activity change, negative = inhibition [12]: 4.59% (inactive)
- max response [12, 20]: 15.4%
- max response [12, 21]: 18.9%
- Potency [13]: inactive
- Potency [17]: inactive
- Potency [15]: inactive
